D2 PAM-1 = potentiates the human D2 dopamine receptor allosterically; AID 624464; potentiation, % (concentration not given with the values); 360,000 compounds, 0.23% hits; DiscoveRx D2 beta-arrestin cells, luminescence, 90 min; 100% = 57 uM dopamine signal; P14416; in the data active = potentiation above about 50%; inconclusive = mostly about 30% to 49%
Target sequence (P14416 whole entry, looked up): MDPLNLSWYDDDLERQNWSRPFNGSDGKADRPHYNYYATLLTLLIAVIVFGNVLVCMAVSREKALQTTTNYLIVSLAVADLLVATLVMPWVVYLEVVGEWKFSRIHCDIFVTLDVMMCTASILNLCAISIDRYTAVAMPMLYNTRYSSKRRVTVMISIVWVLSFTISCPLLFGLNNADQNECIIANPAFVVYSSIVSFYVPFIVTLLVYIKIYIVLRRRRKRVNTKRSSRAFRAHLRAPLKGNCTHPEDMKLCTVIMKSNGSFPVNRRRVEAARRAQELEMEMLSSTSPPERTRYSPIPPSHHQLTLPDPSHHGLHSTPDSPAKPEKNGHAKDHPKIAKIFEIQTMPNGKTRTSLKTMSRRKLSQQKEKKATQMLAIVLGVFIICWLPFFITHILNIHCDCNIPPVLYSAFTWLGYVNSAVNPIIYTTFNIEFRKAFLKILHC
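PathHunter D2 cells, attached overnight at 37 deg C, received compound in DMSO plus dopamine at EC20 (50 nM final) for 90 min at 37 deg C. Beta-arrestin recruitment was read as luminescence after 1 h with detection reagent at ambient temperature.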
D2 ag-1 = agonists of human D2 dopamine receptor | P14416 | HEK293 T-REx D2 cells, calcium flux agonist mode | activation, % at 2 µM | 340,000 compounds, 0.53% hits | AID 485358;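 active = activation over 3 SD above normal in the single-dose calcium agonist read, cut at about 30% in these data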
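Calcium-flux readout, 1 cycle/sec over 180 s following compound pin transfer, in inducible HEK293 Trex D2 cells (force-coupled); dopamine controls included. Positive calcium responses during this window marked compounds as potential agonists.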
D2 ag-2 = agonists of human D2 dopamine receptor (beta-arrestin); 360,000 compounds, 0.084% hits; AID 624465; activation, % (no concentration beside the values); P14416; DiscoveRx PathHunter D2 beta-arrestin, luminescence, 90 min; 100% = 57 uM dopamine signal; in the data active = activation above about 40%; inconclusive = between about 15% and that limit
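DiscoveRx PathHunter D2 beta-arrestin cells (2,100/well) attached overnight, then compound-stimulated 90 min at 37 C in HBSS/10 mM HEPES/0.1% Tween-20 buffer; beta-galactosidase complementation read by luminescence after 1 h at ambient temperature. Dopamine 57 uM final (EC100) as control.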
D2 antagonist = antagonists of human D2 dopamine receptor | HEK293 TREx D2 cells, calcium flux, dopamine EC80 | P14416 | inhibition, % at 10 µM | 340,000 compounds, 2% hits; in the data active = inhibition above about 30%; inactive = below that, where a call was filed
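Tetracycline-induced HEK293 TREx cells expressing D2 receptor forced-coupled to calcium signalling, loaded with no-wash calcium dye. Compounds added and calcium flux read 180 s, then dopamine added at EC80 and read a further 180 s.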
D2 PAM-2 = D2 dopamine receptor (human) potentiation; HEK293 T-REx D2, calcium flux, EC20 dopamine potentiation; AID 485347; potentiation, % at 10 µM; P14416; 340,000 compounds, 0.34% hits;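 active = potentiation over 3 SD above the plate norm, cut at about 30% in these data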
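Primary screen. Calcium kinetics in induced HEK293 T-REx D2 cells: compound pre-addition 180 s, EC20 dopamine, 180 s more.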
Hits are given with their value; – = inactive; ? = inconclusive; · = no result shown. Only some compounds are listed: those with a hit (about 2.4% of all), similar ones and a draw of the others.

SMILES	D2 PAM-1	D2 ag-1	D2 ag-2	D2 antagonist	D2 PAM-2
O=S(=O)(c1ccc2ccccc2c1)n1nc(-c2ccco2)nc1NCc1cccc(Cl)c1	·	–	·	·	–
COc1ccc(NC(=O)Cc2ccccc2)cc1	–	–	–	–	–
Cc1ccc(C(=O)COC(=O)C2CC(=O)N(c3nc(-c4ccccc4)cs3)C2)cc1 (centres undefined)	–	–	–	34	–
O=C(COc1ccc(Br)cc1)Nc1ccc2c(c1)C(=O)NC2=O	–	–	–	33	–
COC(=O)c1cc(C(=O)OC)cc(-n2c(C)cc(C(=O)COC(=O)CNS(=O)(=O)c3ccc(C)cc3)c2C)c1	–	–	–	60	–
COc1ccccc1NC(=O)C1=C(C)Nc2nc(SCc3cc(C)ccc3C)nn2C1c1ccccc1 (centres undefined)	·	–	·	·	–
CC(=O)NNC(=S)NCCc1ccccc1	–	–	–	48.7	–
Cc1ccc(-n2ncc3c(=O)[nH]c(SCC(=O)NCC4CCCO4)nc32)cc1 (centres undefined)	–	·	–	·	·
COc1ccc2sc(N(Cc3cccnc3)C(=O)C3COc4ccccc4O3)nc2c1 (centres undefined)	·	–	·	·	–
c1ccc(-c2nnc(CN3CCCCC3)o2)cc1	–	–	–	–	–
COc1cc(C(=O)NNC(=O)C2CSC3(C)CCC(=O)N23)cc(OC)c1OC (centres undefined)	–	–	–	41	–
Cc1ccc(-c2nc3ncccc3o2)cc1NC(=O)c1ccc(-c2cccc(Cl)c2C)o1	·	–	·	·	–
O=C(Cn1nc2n(c1=O)-c1ccccc1SC2)N/N=C/c1cccs1	–	–	–	41	–
Cc1cc(C)cc(C(=O)OCC(=O)N2CCCCCC2)c1	–	–	–	42	–
CC(C)Cn1cnc2c(c(-c3ccccc3)c(-c3ccccc3)n2Cc2ccco2)c1=N	–	–	–	46	–
CCCOC(=O)CSc1nnc(-c2ccccc2)o1	·	–	·	·	–
Cc1cc(C(F)(F)F)n(-c2nc(C(=O)O)cs2)n1	–	–	–	–	–
O=C(NCCN1CCc2ccccc2C1)C1CCN(S(=O)(=O)N2CCCCC2)CC1	–	34.1	–	–	–
CCOC(=O)Nc1sc(NS(=O)(=O)c2ccccc2)nc1C	86	–	–	–	–
CN(CC(=O)Nc1ccccc1Cl)C(=O)COC(=O)c1nc(Cl)ccc1Cl	–	–	–	–	–
CCCCCCc1cc2cc(-c3nnc(-c4ccccc4OC)o3)c(=O)oc2cc1O	155	110	?	–	–
Cn1c(CSCc2ccccc2Cl)nnc1SCC(=O)Nc1nccs1	–	–	–	59.7	–
CCN1CCN(C(=O)c2ccc3c(c2)N(Cc2ccc(Cl)cc2)C(=O)c2ccccc2S3(=O)=O)CC1	·	·	·	·	–
CC1CC1c1ccc(/C=C(\C#N)C(=O)Nc2ccccc2Cl)o1 (centres undefined)	–	·	–	·	·
CCOC(=O)C1(C)CCCN(C(=O)c2ccc(OC)cc2)C1 (centres undefined)	–	·	–	·	·
SMILES	D2 PAM-1	D2 ag-1	D2 ag-2	D2 antagonist	D2 PAM-2
CCOc1cccc2sc(Nc3nc4ccc(NC(C)=O)cc4s3)nc12	–	–	–	31	–
CCc1[nH]nc2c1C(c1ccc(C)o1)C(C#N)=C(N)O2 (centres undefined)	–	–	–	64	–
O=C(O)c1cccc(-n2c(/C=C/c3cccc([N+](=O)[O-])c3)nc3ccccc3c2=O)c1	–	–	–	–	–
COC(=O)c1cc2c(=O)c3ccccc3oc2nc1/C=C/N(C)C	–	40	–	–	–
O=C(CC1SC(=Nc2ccc(O)cc2)NC1=O)Nc1ccccc1 (centres undefined)	–	–	–	–	–
Cc1nc([N+](=O)[O-])c(Br)n1CC(=O)c1cccc([N+](=O)[O-])c1	–	–	–	–	–
Cc1nc(NS(=O)(=O)c2ccccc2)sc1NC(=O)Nc1ccc(Cl)cc1	–	–	–	–	–
Brc1cccc(-c2nc(-c3ccncc3)no2)c1	–	–	–	41	–
Oc1nc(Nc2ccc(F)cc2)sc1/C=C1\C=Nc2ccccc21	–	–	–	–	–
COCCn1c(=O)[nH]c2cc(C(=O)Nc3cccc(F)c3)ccc2c1=O	–	39.9	–	–	–
COc1ccc(OC)c(NC(=O)c2ccc(CN3CCc4ccccc4C3)cc2)c1	–	–	–	40.9	–
COc1ccc(C(=O)Nc2ccc(N3CCN(Cc4ccccc4)CC3)cc2)cc1	–	–	–	–	–
